Test results as given in PubChem BioAssay (Tox21).
Inconclusive results are not listed. Values without a mark were called inactive. Calls come from the whole dose curve; as a rule, active = well fitted cell-killing curve with a large enough effect in the repeat runs; inconclusive = weak or mixed curves, or effect the other way; inactive = no such curve, though single readings can be large or run the other way. Where a SMILES comes first, the peptide text is derived from it. [ ]: non-standard residue; d: D form. pGlu = O=C1CC[C@@H](C(=O)O)N1

Assay: qHTS assay to identify small molecule agonists of the estrogen receptor alpha (ER-alpha) signaling pathway in the presence of an antagonist - cell viability counter screen (AID 1259386);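 note: cells exposed to compounds for 22 h at 37 °C before the viability read; nearly all actives have a fitted effect of over 30% in size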
Conditions: VM7Luc4E2 viability, CellTiter-Fluor fluorescence, 22 h; series mostly up to 92.4 µM; activity change, negative = cytotoxicity: at the top concentration
How it was run: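 Cell viability in VM7Luc4E2 cells (endogenous full-length ER-alpha) measured by CellTiter-Fluor fluorescence in the same wells as the luciferase screen. Cells pre-cultured 5 days in charcoal-stripped serum, then treated 22 h with compounds at 15 concentrations plus 10.0nM ICI-182,780.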
% is set by controls: 0 for no effect and ±100 for the full control effect.

| Structure (SMILES) | activity change, negative = cytotoxicity |
| --- | --- |
| CC1(C)OC[C@@H](COC(=O)CCc2ccc(OC[C@@H](O)CNCCNC(=O)N3CCOCC3)cc2)O1 | 3.55% [at 42.5 µM] |
| CCC(C(=O)NC(=O)NC(C)=O)c1ccccc1 (stereo unspecified) | -0.604% [at 42.5 µM] |
| CN1C(C)(C)CC(O)CC1(C)C | 3.35% |
| O=C(c1ccccc1)C1(O)CCCCC1 | 0.534% |
| [O-][n+]1cccc(CO)c1 | 1.68% [at 42.5 µM] |
| CCNC(=O)[C@@H]1CCCN1C(=O)[C@H](CCCN=C(N)N)NC(=O)[C@H](CC(C)C)NC(=O)CNC(=O)[C@H](Cc1ccc(O)cc1)NC(=O)[C@H](CO)NC(=O)[C@H](Cc1c[nH]c2ccccc12)NC(=O)[C@H](Cc1cnc[nH]1)NC(=O)[C@@H]1CCC(=O)N1 ([pGlu]HWSYGLRP-NHEt) | 2.78% [at 42.5 µM] |
| CC(C)CC(C)(N)C#N (stereo unspecified) | 0.602% |
| O=C(O)CCSCCC(=O)O | 0.429% |
| CC(COc1ccccc1)NN (stereo unspecified) | -1.06% [at 42.5 µM] |
| C=CC(=O)OCCCl | 1.51% |
| NS(=O)(=O)Cc1noc2ccccc12 | 0.684% [at 42.5 µM] |
| CCNS(=O)(=O)c1ccc(C)cc1 | 0.509% |
| CC(=O)NC(=O)c1ccccc1O | 0.596% [at 42.5 µM] |
| OCCCCCO | -0.383% |
| O=C(CO)[C@@H](O)[C@H](O)[C@H](O)CO | 4.14% |
| C=CC(C)(CCC=C(C)C)OC(=O)CC (stereo unspecified) | -0.631% |
| CN(C)[C@@H]1C(=O)C(C(=O)NCN2CCCC2)=C(O)[C@@]2(O)C(=O)C3=C(O)c4c(O)cccc4[C@@](C)(O)C3C[C@@H]12 (stereo partly specified) | 0.111% [at 42.5 µM] |
| Clc1cc(Cl)cc(Cl)c1 | -2.72% |
| O=C1CCCCCCCCCCCCCCO1 | 0.759% |
| CCCO[Si](OCCC)(OCCC)OCCC | 1.02% |
| C=COCC1CCC(COC=C)CC1 (stereo unspecified) | 0.138% |
